According to the supplement of paper PMC12494721:
Structures can show the parent of a compound that is named as a salt.

How the values were obtained:
Conditions in all cases: incubation time: 27 h, anaerobic, 37 °C;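 for the amine columns active = adjusted P below 0.05 in both replicates with a change the same way and a mean fold change under 0.8 or over 1.25; inactive = the rest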
[1] = tested on: Clostridium sporogenes DSM 1664; assay: growth (OD595) fold change vs plate DMSO controls (fold change (ratio)); higher = more growth
Summary of the method: (§1)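 Growth is the fold change relative to the median of plate DMSO controls. Readings came from anaerobic mGAM cultures in 96-well plates grown for 27 h at 37 °C and read at 595 nm. They were blank-subtracted, corrected for compound background with 20 µM compound solutions in water, and converted to OD with a calibration factor of 5. Values are means of 2 biological replicates, and fold changes above 1.5 were set to NA.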

Escherichia coli IAI1 [2] = assay: as above
Summary of the method: as §1

[3] = tested on: Klebsiella aerogenes DSM 30053; assay: as above
Summary of the method: as §1

[4] = tested on: Ruminococcus gnavus DSM 108212; assay: as above
Summary of the method: as §1

[5] = tested on: Klebsiella aerogenes DSM 30053; assay: fold change of Histamine concentration vs plate DMSO controls (fold change (ratio)); higher = more amine produced, active = hit call of the paper (significant change in both replicates, either direction)
Summary of the method: (§2)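 In 80 µL wells, cultures of four gut bacterial strains in mGAM started at OD 0.1 before a 1:1 dilution and grew anaerobically at 37 °C for 27 h. Compounds were added to 20 µM final, except sweeteners at 50 µM final. After extraction of whole cultures with cold acetonitrile/methanol plus 0.1% formic acid and centrifugation, amines were measured by LC–triple-quadrupole MS in dynamic MRM mode against external calibration curves, with within-batch drift correction. Values give fold change over DMSO controls on the same plate, averaged across 2 biological replicates.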

[6] = tested on: Clostridium sporogenes DSM 1664; assay: fold change of Tryptamine concentration vs plate DMSO controls (fold change (ratio)); higher = more amine produced, active = hit call of the paper (significant change in both replicates, either direction)
Summary of the method: as §2

[7] = tested on: Ruminococcus gnavus DSM 108212; assay: as above
Summary of the method: as §2

Escherichia coli IAI1 [8] = assay: fold change of Putrescine concentration vs plate DMSO controls (fold change (ratio)); higher = more amine produced, active = hit call of the paper (significant change in both replicates, either direction)
Summary of the method: as §2

[9] = tested on: Klebsiella aerogenes DSM 30053; assay: as above
Summary of the method: as §2

Escherichia coli IAI1 [10] = assay: fold change of Cadaverine concentration vs plate DMSO controls (fold change (ratio)); higher = more amine produced, active = hit call of the paper (significant change in both replicates, either direction)
Summary of the method: as §2

[11] = tested on: Klebsiella aerogenes DSM 30053; assay: as above
Summary of the method: as §2

[12] = tested on: Ruminococcus gnavus DSM 108212; assay: fold change of 2-Phenylethylamine concentration vs plate DMSO controls (fold change (ratio)); higher = more amine produced, active = hit call of the paper (significant change in both replicates, either direction)
Summary of the method: as §2

Row | Structure (SMILES) | growth [1] | growth (Escherichia coli IAI1 [2]) | growth [3] | growth [4] | fold change of Histamine concentration [5] | fold change of Tryptamine concentration [6] | fold change of Tryptamine concentration [7] | fold change of Putrescine concentration (Escherichia coli IAI1 [8]) | fold change of Putrescine concentration [9] | fold change of Cadaverine concentration (Escherichia coli IAI1 [10]) | fold change of Cadaverine concentration [11] | fold change of 2-Phenylethylamine concentration [12]
1 | C[N+](C)(C)C[C@H](O)CC(=O)[O-] [Levocarnitine] (20 µM) | 0.997 | 1 | 0.994 | 0.966 | 1.04 (inactive) | 0.955 (inactive) | 1.07 (inactive) | 1.02 (inactive) | 1.03 (inactive) | 0.929 (inactive) | 1.09 (inactive) | 1.22 (inactive)
2 | O=C(O)COCCN1CCN(C(c2ccccc2)c2ccc(Cl)cc2)CC1 (stereo not given) [Cetirizine dihydrochloride] (20 µM) | 1.02 | 1.07 | 1.04 | 0.959 | 0.94 (inactive) | 1.03 (inactive) | 1.01 (inactive) | 1.06 (inactive) | 0.997 (inactive) | 0.957 (inactive) | 1 (inactive) | 1.03 (inactive)
3 | CCCNC(=O)NS(=O)(=O)c1ccc(Cl)cc1 [Chlorpropamide] (20 µM) | 0.913 | 1.03 | 0.983 | 1.03 | 1.17 (inactive) | 0.956 (inactive) | 1.13 (inactive) | 0.938 (inactive) | 1.03 (inactive) | 0.993 (inactive) | 1.1 (inactive) | 1.31 (active)
4 | N[C@@H]1CONC1=O [D-cycloserine] (20 µM) | 0.977 | 0.973 | 1.09 | 0.926 | 0.897 (inactive) | 0.958 (inactive) | 0.931 (inactive) | 1 (inactive) | 1.03 (inactive) | 1.02 (inactive) | 1.05 (inactive) | 0.868 (inactive)
5 | CCN(CC)CCOc1ccc(C(=C(Cl)c2ccccc2)c2ccccc2)cc1 [(Z,E) Clomiphene citrate] (20 µM) | 1.06 | 1 | 1.02 | 1.01 | 0.973 (inactive) | 1.05 (inactive) | 0.655 (active) | 0.961 (inactive) | 0.981 (inactive) | 0.955 (inactive) | 1.01 (inactive) | 0.804 (inactive)
6 | C[N+]1(CCCCC[N+]2(C)CCCC2)CCCC1 [Pentolinium bitartrate] (20 µM) | 0.933 | 0.986 | 1.01 | 0.709 | 1.06 (inactive) | 1.08 (inactive) | 0.98 (inactive) | 1.03 (inactive) | 1.01 (inactive) | 0.966 (inactive) | 0.999 (inactive) | 0.943 (inactive)
7 | CCCc1c2oc(C(=O)O)cc(=O)c2cc2c(=O)cc(C(=O)O)n(CC)c12 [Nedocromil sodium] (20 µM) | 0.949 | 0.993 | 1 | 0.981 | 1.06 (inactive) | 0.924 (inactive) | 0.987 (inactive) | 0.999 (inactive) | 1.01 (inactive) | 1.04 (inactive) | 0.984 (inactive) | 1 (inactive)
8 | CCCCc1ccc2[nH]c(NC(=O)OC)nc2c1 [Parbendazole] (20 µM) | 1.04 | 1.04 | 1.02 | 1.25 | 1.11 (inactive) | 0.953 (inactive) | 0.998 (inactive) | 0.98 (inactive) | 1.07 (inactive) | 0.981 (inactive) | 1.03 (inactive) | 1.02 (inactive)
9 | Nc1ccn([C@@H]2O[C@H](CO)[C@@H](O)C2(F)F)c(=O)n1 [Gemcitabine] (20 µM) | 0.371 | 0.338 | 0.294 | 0 | 1.07 (inactive) | 0.969 (inactive) | 0.641 (active) | 0.969 (inactive) | 1.01 (inactive) | 1.02 (inactive) | 0.999 (inactive) | 0.753 (inactive)
10 | NCCCC(O)(P(=O)(O)O)P(=O)(O)O [Alendronate sodium] (20 µM) | 1.08 | 1.04 | 1.1 | 1.03 | 0.858 (inactive) | 1.1 (inactive) | 1.05 (inactive) | 0.992 (inactive) | 0.947 (inactive) | 1.01 (inactive) | 1.01 (inactive) | 1.05 (inactive)
11 | Oc1c(Cl)cc(Cl)c(Cl)c1Cc1c(O)c(Cl)cc(Cl)c1Cl [Hexachlorophene] (20 µM) | 0 | 0.943 | 0.999 | 0 | 1.17 (inactive) | 0.0251 (active) | 0.0326 (active) | 0.982 (inactive) | 1.02 (inactive) | 1.1 (inactive) | 1.02 (inactive) | 0.0393 (active)
12 | C=C(C)[C@@H]1CC=C(/C=N/O)CC1 [Perillartine] (50 µM) | 1.04 | 1.04 | 1.09 | 1.11 | 0.933 (inactive) | 1.02 (inactive) | 1 (inactive) | 0.985 (inactive) | 1.03 (inactive) | 0.99 (inactive) | 1.02 (inactive) | 1 (inactive)
13 | CCCSc1ccc2[nH]c(NC(=O)OC)nc2c1 [Albendazole] (20 µM) | 0.989 | 1.01 | 1.05 | 0.661 | 1.09 (inactive) | 0.961 (inactive) | 1.07 (inactive) | 1.01 (inactive) | 1.02 (inactive) | 0.982 (inactive) | 1.01 (inactive) | 1.13 (inactive)
14 | CCCCN1CCCCC1C(=O)Nc1c(C)cccc1C (stereo not given) [Bupivacaine hydrochloride] (20 µM) | 1.13 | 1.07 | 1 | 0.881 | 0.967 (inactive) | 1.02 (inactive) | 1.01 (inactive) | 1.02 (inactive) | 0.995 (inactive) | 1.01 (inactive) | 1 (inactive) | 1.02 (inactive)
15 | O=C(O[C@@H]1C[C@@H]2C[C@H]3C[C@H](C1)N2CC3=O)c1c[nH]c2ccccc12 [Dolasetron mesilate] (20 µM) | 0.968 | 0.994 | 0.986 | 1.07 | 0.981 (inactive) | 1 (inactive) | 1.02 (inactive) | 0.942 (inactive) | 0.991 (inactive) | 0.979 (inactive) | 0.989 (inactive) | 1.04 (inactive)
16 | N=C(N)c1ccc(OCCCCCOc2ccc(C(=N)N)cc2)cc1 [Pentamidine isethionate] (20 µM) | 1.15 | 1.05 | 0.985 | 1.35 | 0.984 (inactive) | 0.79 (inactive) | 0.365 (active) | 0.993 (inactive) | 0.914 (inactive) | 0.825 (inactive) | 1.01 (inactive) | 0.38 (active)
17 | CCOC(=O)/C=C(C)/C=C/C=C(C)/C=C/c1c(C)cc(OC)c(C)c1C [Etretinate] (20 µM) | 1.04 | 0.971 | 0.965 | 0.927 | 1.09 (inactive) | 1.02 (inactive) | 1.03 (inactive) | 0.998 (inactive) | 1.02 (inactive) | 1 (inactive) | 0.983 (inactive) | 1.04 (inactive)
18 | COc1ccc(CC(C)NCC(O)c2ccc(O)c(NC=O)c2)cc1 (stereo not given) [Formoterol fumarate] (20 µM) | 1.13 | 1.21 | 1.11 | 1.3 | 0.864 (inactive) | 1.03 (inactive) | 1.1 (inactive) | 1.03 (inactive) | 0.951 (inactive) | 0.91 (inactive) | 1.09 (inactive) | 1.11 (inactive)
19 | NS(=O)(=O)c1cc2c(cc1C(F)(F)F)NCNS2(=O)=O [Hydroflumethiazide] (20 µM) | 0.947 | 1.05 | 0.989 | 0.941 | 0.965 (inactive) | 0.92 (inactive) | 0.987 (inactive) | 1.06 (inactive) | 1.01 (inactive) | 1 (inactive) | 1.01 (inactive) | 0.935 (inactive)
20 | O=C(CCCN1CCC(O)(c2ccc(Cl)cc2)CC1)c1ccc(F)cc1 [Haloperidol] (20 µM) | 0.929 | 0.6 | 0.574 | 0.802 | 1.06 (inactive) | 1.05 (inactive) | 0.96 (inactive) | 1.03 (inactive) | 1 (inactive) | 0.864 (inactive) | 0.992 (inactive) | 0.965 (inactive)
21 | COC(=O)Nc1nc2ccc(SC(C)C)cc2[nH]1 [Methiazole] (20 µM) | 0.921 | 1 | 1.24 | 1.08 | 0.952 (inactive) | 1.04 (inactive) | 0.938 (inactive) | 0.996 (inactive) | 1.01 (inactive) | 1.04 (inactive) | 1.02 (inactive) | 0.929 (inactive)
22 | CC(C)NCC(O)COc1ccc(COCCOC(C)C)cc1 (stereo not given) [Bisoprolol hemifumarate] (20 µM) | 1.1 | 0.975 | 0.97 | 0.79 | 0.965 (inactive) | 1.2 (inactive) | 1.09 (inactive) | 1 (inactive) | 0.846 (inactive) | 0.99 (inactive) | 1.13 (inactive) | 1.09 (inactive)
23 | CN(C)CCC(c1ccc(Cl)cc1)c1ccccn1 (stereo not given) [Chlorpheniramine maleate] (20 µM) | 0.73 | 0.712 | 0.719 | 0.699 | 0.983 (inactive) | 1.05 (inactive) | 1.03 (inactive) | 0.846 (inactive) | 0.989 (inactive) | 1.43 (active) | 1 (inactive) | 1.02 (inactive)
24 | CC(=O)O[C@@]12CO[C@@H]1C[C@H](O)[C@@]1(C)C(=O)[C@H](O)C3=C(C)[C@@H](OC(=O)[C@H](O)[C@@H](NC(=O)OC(C)(C)C)c4ccccc4)C[C@@](O)([C@@H](OC(=O)c4ccccc4)[C@H]21)C3(C)C [Docetaxel] (20 µM) | 0.864 | 1 | 1.03 | 1.05 | 1.05 (inactive) | 0.991 (inactive) | 1 (inactive) | 1.02 (inactive) | 1.01 (inactive) | 1.02 (inactive) | 0.998 (inactive) | 0.956 (inactive)
25 | CC(=O)Nc1c(I)c(NC(C)=O)c(I)c(C(=O)O)c1I [Diatrizoic acid dihydrate] (20 µM) | 1.28 | 1.05 | 1.01 | 0.851 | 1.03 (inactive) | 0.947 (inactive) | 1.05 (inactive) | 1.07 (inactive) | 0.983 (inactive) | 1.01 (inactive) | 0.988 (inactive) | 1.01 (inactive)
